The panel holds about 79,000 compounds, 15% with a hit somewhere; the sample as a whole holds those more often. Unmarked numbers belong to inactive results. The source made the active and inactive calls. Cut-off read from the data, not from the text of the source: active = growth inhibition above about 70%; inactive = the rest.
experiment: NCI Yeast Anticancer Drug Screen. Data for the mlh1 rad18 strain (AID 175); settings: S. cerevisiae mlh1 rad18 strain growth inhibition; at 50.0 µM; active compounds read high
Outline: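 A repair-deficient yeast strain is exposed to test compound, and growth is scored relative to vehicle-treated controls.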

Row | SMILES | growth inhibition
1 | Cc1nc(N/N=C/c2ccccc2Cl)[nH]c(=O)c1CCO | 4.15%
2 | CSCCC(NC=O)C(=O)O (stereo not given) | 3.8%
3 | S=C1CC(c2ccccc2)Sc2ccccc2N1 (stereo not given) | -25.6%
4 | C/C(=N/O)c1sc(-c2nc(C)c(/C(C)=N\O)s2)nc1C | 3.05%
5 | CCCCCC1NC(C)(C)CO1 (stereo not given) | 10.7%
6 | CCCC1SCC(C)(C)NC1=O (stereo not given) | -2.4%
7 | OC1C=COC2COC(c3ccccc3)OC12 (stereo not given) | 10.2%
8 | CCCCCCCCSc1nc2ccc(N=Cc3ccccc3O)cc2s1 | 36.1%
9 | COC1CCC2(C)C3CCC4C(=CCC5C(C)(C)C(=O)CCC45C)CC3(C)CCC2C1(C)C (stereo not given) | -12.1%
10 | CCOC(=O)CS(=O)(=O)C1CCCCC1c1cc(OC)c(OC)c(OC)c1 (stereo not given) | 10.4%
11 | CN1CCN(C(=S)N(C(=O)c2ccc(Cl)cc2)C2CCCCC2)CC1 | -65.7%
12 | COC(OC)c1cccc2c1C(=O)CCC1(O)c3ccccc3C1C2 (stereo not given) | -30.9%
13 | CC(=O)NC1C(=O)N(c2ccccc2)N=C1C (stereo not given) | 9.85%
14 | Fc1ccc(CSC(=S)Nc2ccc(I)cc2)cc1 | 99% (active)
15 | C/C(=C\c1ccccc1)C(=O)c1ccccc1 | 20%
16 | CC(C)(C)NC(=O)NCc1ccc(Cl)cc1 | -9.8%
17 | CCC(=O)n1cc2ccc([N+](=O)[O-])cc2n1 | -3.05%
18 | CC(C)CCC[C@@H](C)[C@H]1CC[C@H]2[C@@H]3CC[C@H]4C[C@@H](CCC=C(c5cc(Cl)c(O)c(C(=O)O)c5)c5cc(Cl)c(O)c(C(=O)O)c5)CC[C@]4(C)[C@H]3CC[C@]12C | -1.75%
19 | CCCCS(=O)(=O)CCCC | 22.9%
20 | CN1C(c2ccccc2)=C(C#N)C(=O)CC(c2ccco2)N1C (stereo not given) | 13.1%

Row | SMILES | growth inhibition
21 | COc1ccc(-c2nc(N)nc3c2CN(CCCC(=O)O)C3=O)cc1 | -10.4%
22 | O=C(O)CCC(=O)Nc1cc(C(F)(F)F)ccc1Cl | 7.5%
23 | C=C1OC(c2ccccc2NC)=NC12CCCCC2 | -11.2%
24 | COc1cc(N=Nc2c(Cl)cc([N+](=O)[O-])cc2Cl)c(OC)cc1N=Nc1ccc(N)nc1N | 9.45%
25 | CSC(=N\N=C\c1c(F)cccc1Cl)/N=C/N(C)C | 4%
26 | CCCCCN1C(=O)N=NC1=S | -2.5%
27 | COc1cc2c(c(OC)c1OC)-c1ccc(OC)c(=O)cc1[C@@H](NC(=O)c1ccccc1)CC2 | 18.9%
28 | C[N+]1(C)CC=C(N2CCOCC2)CC1 | -14.4%
29 | CCCCC[N+](CCCCC)(CCCCC)CCCCC | -13.5%
30 | O=P(c1ccccc1)(c1ccccc1)C(O)c1ccc(F)cc1 (stereo not given) | -7.25%
31 | Nc1nc2[nH]c(=O)c(C(=O)O)nc2c(=O)[nH]1 | -11.6%
32 | COc1cc2nncc(SCc3ccc(Cl)cc3)c2cc1OC | 4.05%
33 | Cc1ccccc1-c1c2ccccc2cc2c1ccc1ccccc12 | 0.35%
34 | CCOC(=O)CC(C)C(C(=O)OCC)C(=O)OCC (stereo not given) | 14%
35 | CCCc1cc(=O)oc2c3c(c4c(c12)OC(C)(C)C=C4)OC(C)[C@H](C)[C@@H]3O (stereo not given in full) | 26.1%
36 | O=C(O)C12C3CCC(CC3)C1(C(=O)O)C1CCC2C1 (stereo not given) | -1.2%
37 | CNC(=O)OCc1c(COC(=O)NC)c(-c2ccc(F)cc2)n2c1CCC2 | 52.6%
38 | NNC(=O)c1oc2ccccc2c1CN(CCO)CCO | -5.1%
39 | CC(=O)O[C@H]1CC[C@]2(C)C3CC[C@]4(C)C([C@H](C)CCCC(C)C)CCC4[C@]3(/C=N/O)n3c(=O)n(-c4ccccc4)c(=O)n3[C@]2(/C=N\O)C1 (stereo not given in full) | 45.4%
40 | CCOC(=O)Nc1ccccc1F | 9%

Reference: PubChem BioAssay (NCI)
